The source made the active and inactive calls.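 Rule for the calls, unless noted: active = inhibition of the reporter signal at or above 50%; inactive = inhibition below 50%.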

The first assay can be described thus: inhibitors of Sendai virus-induced IRF3 signaling, primary screen, TLR/RLR signaling modifier project, cell-based, Sendai virus stimulus, luciferase, 10K MLSCN set (AID 602276;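 active = inhibition at or above 50% at 10 µM; inactive = inhibition below 50%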;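 note: firefly luciferase from ISG56 promoter only with Renilla not read in this screen; 0% = Sendai virus plus DMSO and 100% = medium plus DMSO without virus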). The conditions noted are these: HEK293 RL24 IRF3 luciferase reporter, at 10 µM, stronger effect = higher value. A general note: In a reporter assay the amount or activity of a reporter protein is the signal.
As usually defined, the inhibition is the relative decrease from the control value, in per cent. For the compound `CCOP(=O)(c1ccc(N(C)C)cc1)C(O)c1c(Cl)cccc1Cl` (stereo not given), the inhibition is 12.4% (inactive).
As to `Cc1[nH]n(C(N)=S)c(=O)c1C(c1ccccc1)C(C#N)C#N` (stereo not given), the inhibition is -11.3% (inactive).
The same measure, in the same setting: the figure for `CCNc1ccc2c(Cl)cc(=O)oc2c1` is 4.11% (inactive); for `Cc1ccnc(NS(=O)(=O)c2ccc(NC(=O)Cc3cccs3)cc2)n1` it is -4.32% (inactive).
Turning to `O=c1oc2ccccc2c(O)c1CN1CCCCC1`, the inhibition is 15.4% (inactive).
Still for that read-out and setting: next, `CCOCCn1c(CN2CCC(Cc3ccccc3)CC2)nc2c1c(=O)n(C)c(=O)n2C`: 19.8% (inactive); `NC(=O)c1cc(-c2ccccc2)nc(N2CCOCC2)n1`: 8.52% (inactive).
The same measure, in the same setting: next, `O=C(CN1C(=O)c2ccccc2S1(=O)=O)Nc1ccc(S(=O)(=O)N2CCCCCC2)cc1`: 4.06% (inactive); `COC(=O)C1=C(C)Nc2ncnn2C1c1ccc(C)o1` (stereo not given): -15.9% (inactive).
Still for that read-out and setting: next, `CC1Cc2ccccc2N1C(=O)c1cnsn1` (stereo not given): -9.05% (inactive).
Turning to `COc1ccc(C(=O)OCC(=O)NCc2ccco2)cc1OC`, the inhibition was 17.6% (inactive).
In the case of `CCOC(=O)Cn1c(S(=O)(=O)Cc2ccccc2)nc2ccccc21`, the inhibition is 9.42% (inactive).
The same measure, in the same setting: next, `CCOC(=O)C1CCN(c2c(NC3CCCCCCC3)c(=O)c2=O)CC1`: 9.6% (inactive); `COc1ccc2c(c1)C1(Nc3ccccc3-c3nc4ccccc4n31)C(=O)N2` (stereo not given): 17.4% (inactive).
On the same count and under the same terms, the figure for `Cc1cccc(NC(=O)CC2NC3CCCCC3NC2=O)c1` (stereo not given) is 13.5% (inactive); for `COc1ccc(-c2nc(CCNC(=O)c3ccco3)cs2)cc1OC` it is 22.7% (inactive).
Same read-out and setting: the figure for `CCN(CC)CCCNC1CCS(=O)(=O)C1` (stereo not given) is 2.02% (inactive); for `O=C(C1CCC(CNS(=O)(=O)c2cccc3cccnc23)CC1)N1CCCC1` (stereo not given) it is -0.546% (inactive).
Regarding `CCCc1cc(Nc2cccc(OC)c2)n2ncnc2n1`, the inhibition is 12.1% (inactive).
Take `CC(=O)c1c(O)cc(C)n(Nc2nc(C)cc(C)n2)c1=O`: the inhibition is -1.56% (inactive).
On the same count and under the same terms, the figure for `CCOC(=O)C1CCN(C(=O)CN(Cc2ccccc2)S(C)(=O)=O)CC1` is 10% (inactive); for `Cc1nc(C)c2c(c1C(F)(F)F)-c1ccccc1C2(F)F` it is -9.52% (inactive); for `CCCC(=O)Nc1ccc(NC(=O)c2ccccc2OC)cn1` it is 1.27% (inactive).
Still for that read-out and setting: the figure for `O=C(CCc1ccc(S(=O)(=O)N2CCOCC2)cc1)NCCc1ccccn1` is -4.86% (inactive); for `COC(=O)c1sc(N)c(C(=O)OC)c1COC(=O)C1CC(=O)N(Cc2ccco2)C1` (stereo not given) it is 15.8% (inactive); for `CCC12CN3CC(CC)(CN(C1)C3c1ccc(OC(C)C)cc1)C2=O` (stereo not given) it is 8.78% (inactive).
The same measure, in the same setting: the figure for `Cc1ccccc1-c1nc(CN2CCC(C(=O)N3CCC(C(N)=O)CC3)CC2)c(C)o1` is 7.94% (inactive); for `CC1(C(=O)NC2CCCCC2)CCC(=O)N1Cc1cccs1` (stereo not given) it is -11.7% (inactive); for `CC(=O)Nc1cccc(NC(=O)C2CCCN2C(=O)Nc2ccc(C)cc2)c1` (stereo not given) it is -9.54% (inactive).
For `Cn1cccc1Cc1nnc(SCC(N)=O)n1-c1ccc(F)cc1`, the inhibition is 10.4% (inactive).
On the same count and under the same terms, the figure for `O=c1cc(CN2CCN(c3ccc(F)cc3)CC2)nc2sccn12` is -6.74% (inactive).
The same measure, in the same setting: next, `Cc1cc2ccccc2n1CCNC(=O)c1ccc(S(=O)(=O)N2CCOCC2)cc1`: 13.5% (inactive); `COc1cc(N=c2ssnc2Cl)cc(OC)c1`: -6.83% (inactive); `COc1ccccc1C(=O)N1CCN(CCc2ccccc2)CC1`: 8.51% (inactive).
The same measure, in the same setting: next, `CCOc1cc(NC(=O)c2ccco2)c(OCC)cc1NC(=O)COc1ccccc1C`: -1.87% (inactive); `O=C(c1ccc(CNc2c(N3CCCC3)c(=O)c2=O)cc1)N1CCc2ccccc2C1`: -7.92% (inactive).
For the compound `CCOC(=O)c1c(C)n(C)c2c(C)cc(O)c(OC(C)=O)c12`, the inhibition was 4.23% (inactive).
On the same count and under the same terms, next, `Cc1nnc(SC(=O)N2c3ccccc3Sc3ccccc32)s1`: 5.05% (inactive).
Same read-out and setting: the figure for `O=C(O)CCCc1nc(-c2ccccc2)no1` is 16.6% (inactive).
Same read-out and setting: next, `Cc1ccc(S(=O)(=O)N2CCN(C(=O)CSc3nnnn3C)C2)cc1`: 6.82% (inactive).

The nature of a further assay: inhibitors of poly I:C-induced TLR3 signaling, primary screen, cell-based, poly I:C stimulus, luciferase, 10K MLSCN set (AID 602277). The conditions noted are these: HEK293-TLR3 RL24 IRF3 luciferase reporter, at 10 µM, stronger effect = higher value.
In the case of `CCOP(=O)(c1ccc(N(C)C)cc1)C(O)c1c(Cl)cccc1Cl` (stereo not given), the inhibition is 19.2% (inactive).
On the same count and under the same terms, next, `Cc1[nH]n(C(N)=S)c(=O)c1C(c1ccccc1)C(C#N)C#N` (stereo not given): -18% (inactive).
Still for that read-out and setting: the figure for `CCNc1ccc2c(Cl)cc(=O)oc2c1` is -1.88% (inactive).
For `Cc1ccnc(NS(=O)(=O)c2ccc(NC(=O)Cc3cccs3)cc2)n1`, the inhibition is -12.1% (inactive).
Still for that read-out and setting: the figure for `O=c1oc2ccccc2c(O)c1CN1CCCCC1` is 8.62% (inactive); for `CCOCCn1c(CN2CCC(Cc3ccccc3)CC2)nc2c1c(=O)n(C)c(=O)n2C` it is 22.9% (inactive).
As for `NC(=O)c1cc(-c2ccccc2)nc(N2CCOCC2)n1`, the inhibition was 25.8% (inactive).
Still for that read-out and setting: next, `O=C(CN1C(=O)c2ccccc2S1(=O)=O)Nc1ccc(S(=O)(=O)N2CCCCCC2)cc1`: 19.5% (inactive); `COC(=O)C1=C(C)Nc2ncnn2C1c1ccc(C)o1` (stereo not given): -6.27% (inactive).
Still for that read-out and setting: next, `CC1Cc2ccccc2N1C(=O)c1cnsn1` (stereo not given): -3.1% (inactive); `COc1ccc(C(=O)OCC(=O)NCc2ccco2)cc1OC`: 27.6% (inactive); `CCOC(=O)Cn1c(S(=O)(=O)Cc2ccccc2)nc2ccccc21`: 30.4% (inactive).
On the same count and under the same terms, the figure for `CCOC(=O)C1CCN(c2c(NC3CCCCCCC3)c(=O)c2=O)CC1` is 32.7% (inactive).
On to `COc1ccc2c(c1)C1(Nc3ccccc3-c3nc4ccccc4n31)C(=O)N2` (stereo not given), for which the inhibition is 36.3% (inactive).
In the case of `Cc1cccc(NC(=O)CC2NC3CCCCC3NC2=O)c1` (stereo not given), the inhibition was 14.2% (inactive).
For the compound `COc1ccc(-c2nc(CCNC(=O)c3ccco3)cs2)cc1OC`, the inhibition was -5.2% (inactive).
Same read-out and setting: next, `CCN(CC)CCCNC1CCS(=O)(=O)C1` (stereo not given): 13.2% (inactive); `O=C(C1CCC(CNS(=O)(=O)c2cccc3cccnc23)CC1)N1CCCC1` (stereo not given): 14.6% (inactive).
Take `CCCc1cc(Nc2cccc(OC)c2)n2ncnc2n1`: the inhibition is 16.3% (inactive).
Still for that read-out and setting: next, `CC(=O)c1c(O)cc(C)n(Nc2nc(C)cc(C)n2)c1=O`: -18.7% (inactive); `CCOC(=O)C1CCN(C(=O)CN(Cc2ccccc2)S(C)(=O)=O)CC1`: 7.77% (inactive); `Cc1nc(C)c2c(c1C(F)(F)F)-c1ccccc1C2(F)F`: 98.9% (active).
Still for that read-out and setting: next, `CCCC(=O)Nc1ccc(NC(=O)c2ccccc2OC)cn1`: -1.09% (inactive).
Still for that read-out and setting: the figure for `O=C(CCc1ccc(S(=O)(=O)N2CCOCC2)cc1)NCCc1ccccn1` is 1.41% (inactive).
`COC(=O)c1sc(N)c(C(=O)OC)c1COC(=O)C1CC(=O)N(Cc2ccco2)C1` (stereo not given): the inhibition is 11.9% (inactive).
Still for that read-out and setting: next, `CCC12CN3CC(CC)(CN(C1)C3c1ccc(OC(C)C)cc1)C2=O` (stereo not given): 15.9% (inactive).
Regarding `Cc1ccccc1-c1nc(CN2CCC(C(=O)N3CCC(C(N)=O)CC3)CC2)c(C)o1`, the inhibition was 40.4% (inactive).
The same measure, in the same setting: next, `CC1(C(=O)NC2CCCCC2)CCC(=O)N1Cc1cccs1` (stereo not given): 12.6% (inactive); `CC(=O)Nc1cccc(NC(=O)C2CCCN2C(=O)Nc2ccc(C)cc2)c1` (stereo not given): 20.3% (inactive).
Same read-out and setting: next, `Cn1cccc1Cc1nnc(SCC(N)=O)n1-c1ccc(F)cc1`: 24.3% (inactive); `O=c1cc(CN2CCN(c3ccc(F)cc3)CC2)nc2sccn12`: 0.252% (inactive).
Still for that read-out and setting: the figure for `Cc1cc2ccccc2n1CCNC(=O)c1ccc(S(=O)(=O)N2CCOCC2)cc1` is 30% (inactive).
Consider `COc1cc(N=c2ssnc2Cl)cc(OC)c1`, for which the inhibition was 8.97% (inactive).
Same read-out and setting: the figure for `COc1ccccc1C(=O)N1CCN(CCc2ccccc2)CC1` is 0.325% (inactive); for `CCOc1cc(NC(=O)c2ccco2)c(OCC)cc1NC(=O)COc1ccccc1C` it is -75.9% (inactive); for `O=C(c1ccc(CNc2c(N3CCCC3)c(=O)c2=O)cc1)N1CCc2ccccc2C1` it is 4.25% (inactive).
As to `CCOC(=O)c1c(C)n(C)c2c(C)cc(O)c(OC(C)=O)c12`, the inhibition is -2.25% (inactive).
As to `Cc1nnc(SC(=O)N2c3ccccc3Sc3ccccc32)s1`, the inhibition was 65.9% (active).
On the same count and under the same terms, the figure for `O=C(O)CCCc1nc(-c2ccccc2)no1` is 20.7% (inactive); for `Cc1ccc(S(=O)(=O)N2CCN(C(=O)CSc3nnnn3C)C2)cc1` it is 20.3% (inactive).

These data come from PubChem BioAssay.
